Activity calls are given as the source filed them.
Assay: growth of efflux-deficient E. coli DRC39 – strain DRC39, OD650, 24 h, E. coli filamentation inducers, primary screen (AID 1178);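 note: growth measured as culture turbidity by optical density at 650 nm; test concentration not given here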
Conditions: E. coli DRC39 acrAB, higher = more signal, called active from +8 up or from −8 down

z-score, inactive:
[N-]=[N+]=NCc1ccccc1C[C@@]1(C(=O)N2CCCCC2)N=C(c2ccc(OCCCO)cc2)O[C@@H]1c1ccccc1 0.297
O=C1O[C@@H](c2ccccc2)[C@@H](c2ccccc2)N2[C@@H](c3ccc(OCCO)cc3)[C@]3(C(=O)Nc4ccccc43)[C@@H](C(=O)O)[C@H]12 0.468
CC(CO)N1C(=O)[C@@H]2[C@H]3C(=O)OCC=C[C@H]3OC23C=CCN(C(C)(C)C)C(=O)[C@@H]13 (some centres undefined) -0.554
CN1C(=O)C2C=CC(C(O)c3cccc4ccccc34)N(N3CCCCC3)C2C1=O (centres undefined) -0.619
CN(C)C(=O)[C@]1(CCS(=O)(=O)c2ccccc2)N=C(c2ccc(OCCCO)cc2)O[C@@H]1c1ccccc1N=[N+]=[N-] 0.292
COC(=O)[C@@]1(Cc2ccc(F)cc2)[C@H]2c3cc(C(=O)N4CCCC4)n(CCc4ccc(O)c(O)c4)c3C[C@H]2CN1C(=O)c1ccccc1 -0.265
CN(C)CCCNC(=O)[C@@]1(c2ccc([N+](=O)[O-])cc2)CC(=O)N(CC23CC4CC(CC(C4)C2)C3)[C@@H]1c1ccc(CO)cc1I -1.46
Cc1cc(C)c(C(O)C2C=CC3C(=O)NC(=O)C3N2Nc2ccc(Cl)cc2Cl)c(C)c1 (centres undefined) -0.731
COCCOC(=O)N1C(=O)[C@@]2(c3cc(C#CC4=CCCCC4)ccc31)[C@H](c1ccc(OCCO)cc1)N1[C@H](c3ccccc3)[C@H](c3ccccc3)OC(=O)[C@H]1[C@@H]2C(=O)N1CCN(c2ncccn2)CC1 -0.294
